# PMC7826789 (International Journal of Molecular Sciences, 2021)
structure (smiles),measurement,setting,value
NCC1CCC(CNc2nc(NCc3ccccc3OC(F)(F)F)ncc2[N+](=O)[O-])CC1 (centres unmarked) [BIRZ0518XX],Kinases covered,PRKCD,PRKCD
same,Kinases covered,PRKCE,PRKCE
same,Kinases covered,PRKCQ,PRKCQ
COc1ccc2nc(-c3cccc(C)n3)nc(Nc3ccncc3)c2c1 [GSK204919],Kinases covered,PRKD1,PRKD1
same,Kinases covered,PRKD2,PRKD2
Cc1cccc(-c2nc(Nc3ccncc3)c3ccccc3n2)n1 [GW855857],Kinases covered,PRKD1,PRKD1
same,Kinases covered,PRKD2,PRKD2
same,Kinases covered,PRKD3,PRKD3
COc1cc(N2CCN(C(C)C)CC2)ccc1Nc1nc(Nc2ccc(F)cc2C(=O)NC[C@@H](O)CO)c2cc[nH]c2n1 [GSK1392956A],Kinases covered,PTK2B,PTK2B
CNc1nc(-c2ccc3c(N)n[nH]c3c2)cc(N2C[C@@H](C(=O)Nc3ccccc3)CC[C@H]2C)n1 [GSK2298859],Kinases covered,PRKX,PRKX
CCn1c(-c2nonc2N)nc2c(C#CC(C)(C)O)nc(OCCNC)cc21.Cl [GSK949675],Kinases covered,PRKCH,PRKCH
C[C@@H]1CCNC(=O)c2cc3ccc(C(=O)Nc4nc5ccccc5n4CCCN(C)C)cc3n21 [BI00645435],Kinases covered,PRKD1,PRKD1
COc1cc(Nc2cnc(C#N)c(O[C@H](C)CN(C)C)n2)ncc1-c1cnn(C)c1 [CCT244747],Kinases covered,PRKAA1,PRKAA1
Cc1cccc(-c2cc(Nc3ccncc3)c3ccccc3n2)n1 [GSK223675],Kinases covered,PRKD1,PRKD1
